Screening data from PubChem.
A selection: hits, their analogues and other compounds. The true share with any hit is near 4.5%.
ZTA counter – counter-screen for EBNA-1 inhibitors: inhibitors of Epstein-Barr virus ZTA | P03206 | ZTA-DNA binding, fluorescence polarization | inhibition, % at 11 µM | hit rate 0.15% among 320,000 | AID 2234; in the data active means inhibition above about 33%
Rpn11 block – Rpn11 (PSMD14) deubiquitinase inhibitors, primary screen, biochemical, fluorescence polarization, uHTS; inhibition, % at 20 µM; hit rate 0.59% among 360,000; human 26S proteasome, Ub4-pepOG fluorescence polarization; 20S core pre-blocked with epoxomicin;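 active means inhibition at 20 µM, scaled to each plate's controls, above about 33%, limit read from the data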
GRIN3A LBD mod – binders of NR3A ligand-binding domain, primary screen, biophysical, differential scanning fluorimetry, uHTS | Glutamate receptor ionotropic, NMDA 3A (GRIN3A) ligand-binding domain | NR3A LBD differential scanning fluorimetry, Tm shift; 0% = protein alone, 100% = glycine-bound protein | Tm shift relative to glycine control, % at 25 µM | hit rate 2.5% among 340,000 | AID 1259313, 2017;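 active means melting temperature shift of at least 10% of the positive control shift, at one fixed dose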
TPT1 inhibitor – Candida albicans TPT1 enzyme inhibitors, primary screen, biochemical, fluorescence polarization; recombinant caTPT1, FP RNA substrate dephosphorylation; inhibition, % at 5 µM; hit rate 0.81% among 300,000; AID 1962, 2009;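 active means inhibition above the mean of all tested compounds plus 3 SD, set per screening campaign, cut at about 24% in these data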;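 further: plate controls were DMSO alone for no effect and ferristatin control at 100 nM for full effect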
EBNA-1 inhibitor – EBNA-1 DNA-binding inhibitors, primary screen, biochemical, fluorescence polarization. inhibition, % at 14.8 µM. AID 1950, 2009. hit rate 0.34% among 300,000; in the data active means inhibition above about 28%
dFosB activator – activators of delta FosB homodimer, primary screen, biochemical, fluorescence polarization, TAMRA-CDK5 oligo, single point. purified delta FosB; percent of positive-control signal above neutral wells. Protein FosB (Mus musculus), P13346. activation, % at 25 µM. AID 493131, 2011. hit rate 0.99% among 340,000;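 active means mean activation above about 17%, with every replicate also reaching it, limit read from the data, passing the limit was not always enough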
Target sequence (P13346 whole entry, looked up): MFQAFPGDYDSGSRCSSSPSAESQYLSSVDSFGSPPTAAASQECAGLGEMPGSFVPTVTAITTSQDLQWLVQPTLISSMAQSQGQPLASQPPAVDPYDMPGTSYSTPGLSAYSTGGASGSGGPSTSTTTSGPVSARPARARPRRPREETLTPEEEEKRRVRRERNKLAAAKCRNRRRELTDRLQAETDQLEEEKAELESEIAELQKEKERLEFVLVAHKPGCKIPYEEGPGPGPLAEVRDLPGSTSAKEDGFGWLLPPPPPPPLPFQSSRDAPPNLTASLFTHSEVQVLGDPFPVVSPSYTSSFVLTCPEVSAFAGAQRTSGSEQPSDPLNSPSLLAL
* hit, by the source's call; . = no result given.

SMILES	ZTA counter	Rpn11 block	GRIN3A LBD mod	TPT1 inhibitor	EBNA-1 inhibitor	dFosB activator
NS(=O)(=O)c1cccc(Nc2nc3ccccc3nc2NS(=O)(=O)c2ccc(Cl)cc2)c1	.	3.7	27.9*	.	.	-4.0
O=C(CSc1ccc2ccccc2c1Br)Nc1cccc(S(=O)(=O)NC2=NCCCCC2)c1	5.8	13.6	11.6*	-1.8	3.4	-2.2
NC(=O)CSc1nnc2ccc(-c3ccc(F)cc3)nn12	6.9	-3.8	0.1	-3.3	-4.0	-10.3
O=C(NNC(=O)C1CC1)c1cc(Br)c(Br)s1	.	-1.4	-1.2	.	.	-2.0
CCc1ccccc1Nc1nn2c(=O)c3ccc(C(=O)NCc4ccccn4)cc3nc2s1	5.2	11.4	1.6	5.2	-0.9	-10.9
COc1cc(OC)cc(C(=O)N[C@H](C(=O)OCC(=O)Nc2sccc2C#N)C(C)C)c1	19.1	15.5	-1.9	10.8	8.7	-6.5
O=C(Nc1cccc([N+](=O)[O-])c1)Nc1cccs1	-0.7	9.2	19.2*	1.6	-6.2	-2.6
COC(=O)C1OC(OC2CC[C@]3(C)C(CC[C@@]4(C)[C@@H]3CC=C3[C@@H]5CC(C)(C)CC[C@]5(C(=O)OC5OC(CO)C(O)C(O)C5O)CC[C@]34C)C2(C)C)C(O)C(O)C1O[C@H]1OCC(O)C(O)C1O (stereo partly specified)	.	0.9	14.6*	.	.	-9.7
O=C(COC(=O)CCc1c[nH]c2ccccc12)Nc1ccc([N+](=O)[O-])cc1	7.9	-5.4	35.2*	-2.3	10.5	-3.1
O=C(C[n+]1ccc(CCSc2ccc(F)cc2)cc1)c1ccccc1	1.1	82.4*	-3.6	14.8	11.8	85.3*
COc1ccc2cc(C(=O)N/N=C/c3cc(OC)c(OC)c(OC)c3)[nH]c2c1	-1.1	-12.4	18.8*	-2.4	-10.3	-21.8
O=C(CCC(=O)OCc1ccc([N+](=O)[O-])cc1Cl)Nc1ccccc1	-2.0	-2.5	1.6	0.7	4.4	-2.4
O=C(CCN1C(=O)/C(=C\c2cccs2)SC1=S)NC1=NCCS1	8.4	5.8	-5.7	-1.6	7.2	-10.9
Cc1cccc(Nc2nc(-c3ccc(O)c(O)c3)cs2)n1	-3.4	2.8	38.9*	-0.5	11.1	-6.6
CCCCCCCCNS(=O)(=O)CCNCc1ccccc1OC	.	-3.9	-1.1	.	.	-4.1
CC1CCN(c2ccc(NC(=O)Cn3c(=O)oc4ccccc43)cc2)CC1	3.4	-1.9	0.0	1.1	4.7	-14.8
CCCNC(=O)NC1CCCc2ccccc21 (stereo unspecified)	-0.8	-5.5	1.8	-1.6	3.0	-1.2
CC(C)=CCCC1(C)C=Cc2c(c(C)cc3c2[nH]c2cc(O)ccc23)O1 (stereo unspecified)	-18.8	-0.4	18.6*	-2.9	-2.1	-2.0
COc1ccc(C=NNC(=S)NN=Cc2ccc(OC)c(OC)c2)cc1OC	.	0.5	-26.4	.	.	2.4
NS(=O)(=O)c1ccc(N2N=C(c3ccccc3)CC2c2cccc(Cl)c2)cc1 (stereo unspecified)	.	3.8	24.1*	.	.	-0.7
O=C(CO/N=C/c1cccc([N+](=O)[O-])c1)Nc1ccc2ccccc2c1	0.9	-0.3	12.6*	0.9	-12.7	-8.7
CCOc1ccc(NC(=O)CCCN2C(=S)NC(C)(C)CC2C)cc1 (stereo unspecified)	6.1	-0.9	11.9*	-1.8	3.4	5.9
C[C@]12CC(O)C3C(CCC4=CC(=O)CC[C@@]43C)C1CCC2c1csc(-c2ccccc2)n1 (stereo partly specified)	6.6	3.8	13.3*	-3.3	5.8	-4.3
OC[C@@H]1[C@@H](c2ccccc2)C(c2ccccc2)=NN1c1ccccc1	.	16.6	3.0	.	.	-6.5
COc1ccc(C(=O)N/N=C/c2ccc(OC)c(COc3ccc(F)cc3F)c2)cc1	5.0	6.8	15.5*	3.9	-12.1	-5.7
CCN1CCN(c2nc(Nc3ccc(NC(C)=O)cc3)nc(Nc3ccc(NC(C)=O)cc3)n2)CC1	7.3	-6.0	1.3	-3.3	0.2	72.9*
O=C(COC(=O)CCCN=C1NS(=O)(=O)c2ccccc21)NC(=O)NC1CCCC1	-7.9	0.2	-1.2	0.5	6.6	-2.3
